Unmarked numbers belong to inactive results. Activity calls are given as the source filed them. Calls come from the whole dose curve; as a rule, active = well fitted curve in the direction sought with a large enough effect in the repeat runs; inconclusive = weak or mixed curves; inactive = flat fitted curve, though single readings scatter.
Assay: qHTS assay to test for compound auto fluorescence at 590 nm (red) in HepG2 cell free culture (AID 720684)
Settings: cell-free medium autofluorescence, red 540/590 nm; series mostly up to 91.3 µM; fluorescence, % of Rose Bengal: at the top concentration
Excerpt: U.S. Tox21 Program National Center for Advancing Translational Sciences [NCATS] NIH Chemical Genomics Center [NCGC] U.S. Environmental Protection Agency [EPA] National Institutes of Environmental Health Sciences [NIEHS] National Toxicology Program [NTP] U.S. Food and Drug Administration [FDA] Tox21 Assay Overview: Compound auto fluorescence often interferes with screening of the compound library against various biological targets and signaling pathways. Some of these compounds may have fluorophoric properties. Such properties may interfere with the assay outputs resulting in false positives and/or negatives. To decrease such complications and ensure the compound activities are relevant in terms of biological response, the Tox21 10K compound library was screened for auto fluorescence. From the fluorophores used as reporter signals in our screening assays, the auto fluorescence equivalencies of compounds against three fluorophores have been evaluated: Triamterene, Fluorescein and Rose Bengal sodium for blue, green and red fluorescence, respectively. The fluorescence intensities were measured using Excitation/Emission wavelengths at 405/460nm, 485/535nm and 540/590nm for blue, green and red labels, respectively. This assay includes the red fluorescence data.
Tox21 Assay Protocol Summary: 5 uL of culture medium (MEM containing 10% FBS) per well was dispensed into black wall/clear bottom 1536-well plates using a Multidrop Combi Dispenser (ThermoFisher Scientific, Waltham, MA). After 23 nL compound or DMSO vehicle was transferred into assay plate by a pintool work station (Kalypsys, San Diego, CA), fluorescence intensities in the assay plates were measured by an Envision (PerkinElmer, Shelton, CT) plate reader using three labels for measuring blue, green and red fluorescence at […] 460, 535 and 590nm respectively.
% is set by controls: 0 for no effect and ±100 for the full control effect.

Row | SMILES | fluorescence, % of Rose Bengal | outcome
1 | CCCCOCCOC(=O)COc1cc(Cl)c(Cl)cc1Cl | 0.123% | –
2 | O=C(O)Cc1csc(-c2ccc(Cl)cc2)n1 | -0.0591% [at 46 µM] | –
3 | COCCOC[C@H](CC1(C(=O)NC2CCC(C(=O)O)CC2)CCCC1)C(=O)Oc1ccc2c(c1)CCC2 (stereo not given in full) | 0.0421% | –
4 | Clc1cc(Cl)cc(Cl)c1 | 0.0078% | –
5 | Nc1ccncc1N | -0.0812% [at 46 µM] | –
6 | COc1cc(C(=O)NCc2ccc(OCCN(C)C)cc2)cc(OC)c1OC | -0.58% [at 18.6 µM] | –
7 | O=C1c2ccccc2C(=O)c2cc(O)ccc21 | 0.0086% | –
8 | CCCCOCCOC(=O)CCCCCCCCC(=O)OCCOCCCC | -0.0026% | –
9 | COc1c(N2CCNC(C)C2)c(F)cc2c(=O)c(C(=O)O)cn(C3CC3)c12 (stereo not given) | -0.01% [at 46 µM] | –
10 | CC(C)CCCO | 0.14% | –
11 | C=CC(=O)OCCCl | -0.0872% [at 95.7 µM] | –
12 | Cc1ncc([C@@H](CCCCCCc2ccc3c(n2)NCCC3)CC(=O)O)cn1 | 0.119% | –
13 | C=CCOCC(O)CO (stereo not given) | 0.079% | –
14 | CC1OC1C1CCC2(C)OC2C1 (stereo not given) | 0.102% | –
15 | NC(=O)Cc1cccc2ccccc12 | 0.087% | –
16 | CC(C)(C)C(=O)Oc1ccc(S(=O)(=O)Nc2ccccc2C(=O)NCC(=O)O)cc1 | 0.0024% [at 46 µM] | –
17 | COc1cccc(OC)c1C(=O)N[C@@H]1C(=O)N2[C@@H]1SC(C)(C)[C@@H]2C(=O)O | 0.0452% [at 46 µM] | –
18 | CCOC(=O)COc1cc(-n2ncc(C(F)(F)F)c(C)c2=O)c(F)cc1Cl | -0.0558% | –
19 | NC(CCC(=O)O)C(=O)O (stereo not given) | 0.212% | –
20 | N[C@H](C(=O)O)[C@@H](O)c1ccc(O)c(O)c1 | -0.0734% [at 46 µM] | –

Row | SMILES | fluorescence, % of Rose Bengal | outcome
21 | O=C(c1ccccc1)C1(O)CCCCC1 | 0.0454% | –
22 | CCOC(=O)COC(=O)c1ccccc1C(=O)OCC | 0.0541% | –
23 | CC(C)=CCC/C(C)=C/C#N | 0.391% [at 95.7 µM] | –
24 | CC(=O)OCC(=O)[C@@]1(O)[C@H](C)C[C@H]2[C@@H]3CCC4=CC(=O)C=C[C@]4(C)[C@@]3(F)[C@@H](O)C[C@@]21C | – | inactive
25 | Cc1nc2ccc(CN(C)c3ccc(C(=O)N[C@@H](CCC(=O)O)C(=O)O)s3)cc2c(=O)[nH]1 | – | inactive
26 | C[N+](C)(C)CCCCCCCCCC[N+](C)(C)C | -0.306% [at 46 µM] | –
27 | C[N+]12CCC(CC1)C(OC(=O)C(O)(c1ccccc1)c1ccccc1)C2 (stereo not given) | 0.213% [at 18.6 µM] | –
28 | CCCCCCC#CC(=O)OC | -0.0166% | –
29 | CCCCc1ccc2c(n1)[C@@H](c1ccc(OC)cc1C[C@H](C)C(=O)O)[C@H](C(=O)O)[C@H]2c1ccc2c(c1)OCO2 | 0.0444% | –
30 | c1ccc(CCc2ccccc2)cc1 | -0.11% | –
31 | Nc1ccccn1 | 0.0753% | –
32 | CC(C)C(=O)OC(=O)C(C)C | -0.0501% | –
33 | NC(=O)N[C@@H](CCC(=O)O)C(=O)O | -0.0153% [at 46 µM] | –
34 | Nc1c2c(nc3c1CCC3)CCCC2 | 0.0535% [at 46 µM] | –
35 | OCCc1ccccn1 | 0.134% | –
36 | CC(=O)c1cnccn1 | -0.147% [at 95.7 µM] | –
37 | C[N+]1(C)[C@@H]2CC(OC(=O)[C@H](CO)c3ccccc3)C[C@H]1[C@@H]1O[C@@H]12 (stereo not given in full) | -0.604% [at 46 µM] | –
38 | CCC(C)(CCCC(C)C)OC(C)=O (stereo not given) | -0.0951% | –
39 | CN1[C@@H]2CC[C@H]1CC(OC(=O)C(O)c1ccccc1)C2 (stereo not given in full) | – | inactive
40 | CC(C)(CCC(=O)O)C(=O)O | 0.111% [at 95.7 µM] | –
